# Assay results: PubChem BioAssay AID652039 (The Scripps Research Institute Molecular Screening Center, 2013)
# About 3,300 (0.89%) of roughly 370,000 compounds were called active.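 The calls were made as follows: active = activation above the mean of all tested compounds plus 3 SD, computed per campaign excluding outliers beyond control limits (cut at about 13% in these data); inactive = the rest.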 This excerpt belongs to a sample that is enriched for actives.
# Biological target: Kallikrein-7 (Homo sapiens) (UniProt P49862)
# Assay: activation of human kallikrein-7 proenzyme – biochemical, fluorescence intensity, primary screen (AID 652039)
# Details: purified proKLK7, EDANS-DABCYL substrate fluorescence; at 7 µM; active compounds read high; 100% is mature enzyme control, 0% vehicle
# Sequence of Kallikrein-7 (Homo sapiens) (P49862 whole entry, looked up): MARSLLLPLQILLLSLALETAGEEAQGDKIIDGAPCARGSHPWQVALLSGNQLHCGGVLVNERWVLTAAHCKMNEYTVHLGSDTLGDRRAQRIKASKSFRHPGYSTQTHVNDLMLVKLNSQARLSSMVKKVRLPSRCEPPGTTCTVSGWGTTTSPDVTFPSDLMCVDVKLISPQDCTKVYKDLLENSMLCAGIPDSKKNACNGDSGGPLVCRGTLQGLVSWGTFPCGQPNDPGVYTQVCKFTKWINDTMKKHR
row,SMILES,activation
1,COc1ccccc1NC(=O)C(C)OC(=O)c1ccc(-n2cnnn2)cc1 (configuration not stated),-0.16% (inactive)
2,Cc1cc(NS(=O)(=O)c2ccc(NC(=O)CSc3nnc(-c4ccc(C(C)(C)C)cc4)n3Cc3ccco3)cc2)nc(C)n1,0.49% (inactive)
3,Cc1cc(C(=O)OCC(=O)N2C(C)CCCC2C)c2ccccc2n1 (configuration not stated),-1.23% (inactive)
4,CCN(CC)CCCC(C)n1c2nc(=O)[nH]c(=O)c-2nc2cc(Cl)ccc21 (configuration not stated),75.5% (active)
5,Cc1nc2ccccc2nc1CC(O)(c1ccccc1)c1ccccc1,-0.46% (inactive)
6,C[C@@H]1C(c2ccc(F)cc2)=NN(c2ccc(Br)cc2)[C@H]1C(=O)N1CCOC1=O,37.1% (active)
7,N#Cc1ccc(OC[C@@H](O)CN2CCC(C(O)(c3ccccc3)c3ccccc3)CC2)c(F)c1,0.5% (inactive)
8,COc1ccc(CCNC(=O)c2cc3sccc3n2C)cc1OC,-0.31% (inactive)
9,CN1CCCc2cc(C#N)c(=O)[nH]c21,60% (active)
10,COc1cccc(N2CCN(CC(=O)N(C)Cc3ccc(F)cc3)CC2)c1,0.13% (inactive)
11,CCOC(=O)CSc1nc2c(c(=O)n(Cc3ccccc3Cl)c(=O)n2C)n1C,-0.44% (inactive)
12,Cc1ccc2nc(-c3ccc(CN4CCC(n5cc(-c6ccccc6)[nH]c5=O)CC4)cc3)c(-c3ccccc3)nc2c1,-16.7% (inactive)
13,CC(=O)Nc1nc(C)c(-c2csc(Nc3ccc(S(N)(=O)=O)cc3)n2)s1,118% (active)
14,O=C(CSc1nnc(COc2ccccc2)n1-c1ccc(Cl)cc1)Nc1ccc2c(c1)OCO2,0.41% (inactive)
15,Cc1ccc(S(=O)(=O)Nc2ccc(F)c(S(=O)(=O)N3CCOCC3)c2)cc1,-0.78% (inactive)
16,Cc1cccc(NC(=O)C[C@H]2CC[C@H]3[C@@H](COc4ccc(NC(=O)Nc5ccccc5)cc4C(=O)N3C)O2)c1,0.42% (inactive)
17,CCOc1ccc(S(=O)(=O)NCCC(=O)NCC2CCCO2)cc1 (configuration not stated),0.66% (inactive)
18,CC(C)=NN1C(=O)c2ccccc2NC1(C)C,13% (active)
19,CN(C)c1cc(-c2ccc(F)cc2)oc(=O)c1Cl,-0.37% (inactive)
20,COc1ccccc1C(=O)CSc1nnc(-c2ccccn2)n1-c1ccccc1,0.13% (inactive)
21,COc1ccc(Cn2cc(COC(=O)N(C)Cc3ccccc3)nn2)cc1,0.16% (inactive)
22,O=C(c1cccc(N2CCCC2=O)c1)N1CCOCC1,-0.32% (inactive)
23,O=C(CSc1nnc(-c2ccccn2)n1-c1ccc(Cl)cc1)Nc1ccccc1-c1ccccc1,0.1% (inactive)

row,SMILES,activation
1,CCOC(=O)c1ccc(N2C(=O)CC(N(C)Cc3ccccc3)C2=O)cc1 (configuration not stated),0.66% (inactive)
2,CCCCc1nc(NCc2ccccc2)c(C#N)c2c1CCCC2,-0.04% (inactive)
3,O=c1oc2c(CN3CCCCC3)c(O)ccc2c2c1CCCCC2,68.2% (active)
4,CN(C)S(=O)(=O)c1cccc(C(=O)N/N=C\c2ccco2)c1,-0.04% (inactive)
5,CCOCc1nnc(NC(=O)CCS(=O)(=O)Cc2ccccc2)s1,0.26% (inactive)
6,COc1ccc2nc(Nc3nc4cc5c(cc4s3)OCCO5)sc2c1,17.3% (active)
7,CC(=O)N1CCN(S(=O)(=O)c2cccc(C(=O)NC3CCC(C)CC3)c2)CC1 (configuration not stated),-0.34% (inactive)
8,C=CCOc1ccc(/C=C/C(=O)OCC(=O)NCC2CCCO2)cc1 (configuration not stated),-1.06% (inactive)
9,CCN(CC)C(=O)CC[C@H]1CC[C@]2(CCCN(Cc3ccc(Cl)cc3)C2)O1,0.06% (inactive)
10,O=C(c1cccnc1)N(c1cc2sc(=O)oc2c2ccccc12)S(=O)(=O)c1ccccc1,-0.78% (inactive)
11,CCOC(=O)c1csc(NC(=O)C2CCCN(S(=O)(=O)c3ccc(Cl)s3)C2)n1 (configuration not stated),0.6% (inactive)
12,CC(=O)Nc1ccc(S(=O)(=O)Nc2ccc(-c3ccc4nnc(C)n4n3)cc2)cc1,0.05% (inactive)
13,Cc1ccc(CN2CCCCC(NC(=O)C3CCCCC3)C2=O)cc1 (configuration not stated),-0.03% (inactive)
14,CCN(C(=O)[C@@H](C1CC1)[C@@H](O)c1ccc2ccccc2c1)c1ccccc1,0.13% (inactive)
15,COc1ccc(-n2c(SCC(=O)Nc3ccc4cn[nH]c4c3)nnc2-c2cccnc2)cc1,-0.83% (inactive)
16,COc1cccc(NC(=O)CN(C)C(=O)Cc2ccc(Cl)cc2Cl)c1,-0.14% (inactive)
17,CN1C(C(=O)NCc2ccco2)CC2Cn3c(nc4ccccc43)C21 (configuration not stated),0.06% (inactive)
18,COCCCn1c(-c2cccs2)nc2nc3ccccc3nc21,22.9% (active)
19,CN(C)[C@H]1CCN(c2cccc3c2S(=O)(=O)N2CC[C@H](C2)O3)C1,0.28% (inactive)
20,O=S1(=O)c2c(cccc2N2CC[C@H](O)C2)O[C@@H]2CCN1C2,-0.53% (inactive)
21,COc1ccccc1NC(=O)C1=C(C)Nc2nnnn2C1c1cccc(Br)c1 (configuration not stated),0.58% (inactive)
22,O=C(NC1CCCCN(Cc2cccc(C(F)(F)F)c2)C1=O)c1ccccc1I (configuration not stated),0.36% (inactive)
23,COCCCn1c(C(=O)NC2CCCCC2)cc2c(=O)n3cccc(C)c3nc21,-0.55% (inactive)

row,SMILES,activation
1,CCCCc1cc(=O)oc2cc(C)cc(OCc3nn[nH]n3)c12,12.8% (active)
2,CN(CC1CCCO1)S(=O)(=O)c1ccc(C(=O)Nc2ccc(F)cc2)cc1 (configuration not stated),-0.36% (inactive)
3,COc1ccc(N2CCN(CCNS(=O)(=O)c3ccc(C(C)(C)C)cc3)CC2)cc1,0.49% (inactive)
4,COc1ccc(-n2c(SCC(=O)Nc3ccc(C)c(Cl)c3)nc3ccccc3c2=O)cc1,-0.5% (inactive)
5,CC(C)CNS(=O)(=O)CC1NCCc2ccccc21 (configuration not stated),-0.37% (inactive)
6,CCOCCCNC(=O)c1cn(CC(C)C)c(=O)c2c1c1ccccc1n2C,-1.85% (inactive)
7,CCOC(=O)[C@]12CCCCC/C=C\1N(Cc1ccc(OC)cc1)C(=O)[C@H]2CC(=O)NCc1ccc(C)o1,0.76% (inactive)
8,COC(=O)c1cc(C(=O)OC)cc(N2C(=O)CC(N3CCN(c4ccccc4)CC3)C2=O)c1 (configuration not stated),-0.42% (inactive)
9,Cc1cc(C)c2nc3nc(C)cc(C)c3c(N)c2c1,52.6% (active)
10,Cc1cc(=O)[nH]c(SCC(=O)Nc2ccc(F)cc2F)n1,-0.3% (inactive)
11,Cc1ccc(-c2c(N)nc3ncccn23)cc1,1.47% (inactive)
12,Cc1c[nH]c2cccc(-c3ccc(Cl)cc3)c12,0.5% (inactive)
13,C=CCN1C(=O)[C@@H](CC(=O)N2CCN(C(=O)OCC)CC2)[C@]2(C(=O)OCC)CCCCC/C=C/12,0.05% (inactive)
14,Cc1ccc(-n2c(SCC(=O)Nc3ccc(S(=O)(=O)Nc4nccs4)cc3)nnc2-c2ccccn2)cc1,0.68% (inactive)
15,COc1ccc(CSc2nnc(-c3cccc(C)c3)n2C)cc1,-0.66% (inactive)
16,CCS(=O)(=O)Nc1cc(C(=O)OC)ccc1C(=O)OC,21.6% (active)
17,O=C(N1CCOCC1)N1CC[C@H]2[C@H](CCCN2Cc2ccc(F)cc2)C1,0.18% (inactive)
18,Cc1ccccc1C(=O)O,-0.39% (inactive)
19,CCN1CCCC1CNC(=O)c1ccc2c(c1)NC(=O)/C(=C\c1ccccc1F)S2 (configuration not stated),0.44% (inactive)
20,Cc1ccc(Cn2c(C)c3cnn(CC(=O)NCCN4CCOCC4)c(=O)c3c2C)cc1,0% (inactive)
21,CC(OC(=O)c1ccccc1NCCO)C(=O)Nc1ccnn1C(C)C (configuration not stated),32.9% (active)
22,CCn1c(=N)c(S(=O)(=O)c2ccc(F)cc2)cc2c(=O)n3ccccc3nc21,3.21% (inactive)
23,CCC(=O)OCCCN1C(=O)CCC12CCC(c1ccccc1)CC2 (configuration not stated),-0.27% (inactive)

row,SMILES,activation
1,COc1cc(/C=N\NC(=O)c2nonc2N)c(OC)cc1Br,163% (active)
2,COc1cccc2sc3cc(NCC[C@@H]4CCCN4C)ccc3c(=O)c12,41.5% (active)
3,NC(N)=Nc1nc(-c2ccccc2)c2cc(Cl)ccc2n1,14.3% (active)
4,Clc1cccc(Cl)c1OCCOCCNCc1ccccc1,-0.51% (inactive)
5,O=S(=O)(c1ccccc1)N1CCC(c2nc3ccccc3o2)CC1,-0.13% (inactive)
6,COc1cc(NC(=O)c2ccccc2NS(=O)(=O)c2ccc(Cl)s2)cc(OC)c1,0.45% (inactive)
7,OCCNc1nc2ccccc2n1-c1ncnc2sc3c(c12)CCC3,-0.67% (inactive)
8,CCOc1ccc(N(CC(=O)Nc2c(C)n(C)n(-c3ccccc3)c2=O)S(=O)(=O)c2ccc(Cl)s2)cc1,-0.38% (inactive)
9,Cn1nc(-c2ccc(Cl)cc2)c2cc(C(=O)NCc3ccco3)sc21,-17.3% (inactive)
10,COc1ccc(-c2cc(-c3nnc(SCc4ccc([N+](=O)[O-])cc4)n3N)[nH]n2)cc1,0.29% (inactive)
11,CCOC(=O)[C@]12CCCCC/C=C\1N(Cc1ccc(OC)cc1)C(=O)[C@H]2CC(=O)NCCCN1CCCC1=O,-0.22% (inactive)
12,N#CC1=C(N)Oc2c(sc3ccccc23)C1c1ccco1 (configuration not stated),15% (active)
13,C=CCN1C(=O)[C@@H](CC(=O)N2CCN(C(=O)c3ccco3)CC2)[C@]2(C(=O)OC)CCCCC=C12,0.64% (inactive)
14,CCOc1ccc(NC(=O)COc2ccc(S(=O)(=O)N3CCCC3)cc2)cc1,0.16% (inactive)
15,O=C(C1CCN(S(=O)(=O)c2ccccc2)CC1)N1CCN(C2CCCCC2)CC1,0.53% (inactive)
16,CC(=O)OCCN1CCCC12CCC(c1ccccc1)CC2 (configuration not stated),-0.5% (inactive)
17,O=C(NCc1cccnc1)c1cc(S(=O)(=O)N2CCOCC2)c(Cl)cc1Cl,-0.01% (inactive)
18,O=C(CSc1nc2ccccc2s1)N=Nc1c(O)[nH]c2ccccc12,0.68% (inactive)
19,CCCSc1ncccc1C(=O)O,0.67% (inactive)
20,CC1(C)CN(c2ccc(-c3ccnc4ncnn34)cc2)C1=O,29.6% (active)
21,CCC(=O)Nc1c(S(=O)(=O)c2ccccc2)c2nc3ccccc3nc2n1Cc1ccccc1,-55% (inactive)
22,CN(C(=O)c1ccccc1)c1nccnc1C#N,-0.08% (inactive)
23,Cc1ccc(-n2c(SCC(=O)Nc3ccc(S(=O)(=O)Nc4nccs4)cc3)nnc2-c2ccncc2)cc1,0.08% (inactive)
